Assay [1] can be described thus: anti-His antibody binders, primary screen, artefact control for SMM control protein annotation, biochemical, small-molecule microarray, 635 nm fluorescence (AID 1128).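 Also: score merges feature fluorescence with signal-to-noise for each printed compound spot.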 The note with it: anti-His Alexa647 antibody binding, higher = more signal.
For assay [2], the system named is Human papillomavirus type 1a E7 protein (residues 1-88). As to the kind of experiment: HPV1a E7 small-molecule binders, primary screen, biochemical, small-molecule microarray, residues 1-88, 635 nm (AID 1129). The settings on record: small-molecule microarray binding, fluorescence 635 nm; higher = more signal.
For assay [3], the target named is Focal adhesion kinase 1 (Homo sapiens) (UniProt Q05397). As to the kind of experiment: small-molecule microarray binders of FAK, primary screen, biochemical, 635/667 nm fluorescence, BSA, DTT (AID 1130).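 Also: composite of spot emission at 667 nm and signal to noise over triplicate slides.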 The settings on record: PTK2 binding, 635 nm fluorescence, higher = more signal.
Focal adhesion kinase 1 (Homo sapiens), sequence (Q05397 whole entry, looked up): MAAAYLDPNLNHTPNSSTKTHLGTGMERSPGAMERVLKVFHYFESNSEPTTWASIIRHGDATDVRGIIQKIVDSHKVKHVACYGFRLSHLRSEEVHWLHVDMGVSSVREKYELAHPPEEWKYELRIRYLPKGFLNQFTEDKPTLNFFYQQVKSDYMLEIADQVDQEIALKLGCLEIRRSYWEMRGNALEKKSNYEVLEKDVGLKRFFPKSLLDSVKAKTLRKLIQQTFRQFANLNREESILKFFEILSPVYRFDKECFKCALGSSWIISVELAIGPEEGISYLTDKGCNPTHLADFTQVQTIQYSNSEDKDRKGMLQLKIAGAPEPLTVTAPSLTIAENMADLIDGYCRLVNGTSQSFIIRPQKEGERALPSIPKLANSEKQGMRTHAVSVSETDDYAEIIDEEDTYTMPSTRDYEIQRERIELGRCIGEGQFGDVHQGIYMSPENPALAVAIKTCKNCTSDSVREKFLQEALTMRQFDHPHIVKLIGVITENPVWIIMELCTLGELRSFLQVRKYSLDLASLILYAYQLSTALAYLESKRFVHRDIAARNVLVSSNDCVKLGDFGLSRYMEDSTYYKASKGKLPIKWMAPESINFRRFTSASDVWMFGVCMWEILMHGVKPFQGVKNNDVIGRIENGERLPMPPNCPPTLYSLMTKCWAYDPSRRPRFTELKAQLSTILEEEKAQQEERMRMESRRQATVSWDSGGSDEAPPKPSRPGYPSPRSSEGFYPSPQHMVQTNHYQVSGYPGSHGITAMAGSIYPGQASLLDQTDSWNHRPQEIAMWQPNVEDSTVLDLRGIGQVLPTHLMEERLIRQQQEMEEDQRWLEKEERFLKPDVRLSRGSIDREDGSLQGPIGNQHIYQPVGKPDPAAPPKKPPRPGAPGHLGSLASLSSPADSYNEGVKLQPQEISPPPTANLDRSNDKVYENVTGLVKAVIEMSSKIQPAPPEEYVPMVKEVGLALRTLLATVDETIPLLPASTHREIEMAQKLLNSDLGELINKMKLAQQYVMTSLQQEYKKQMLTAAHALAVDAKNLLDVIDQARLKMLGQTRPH
Assay [4] has as its system Fibrinogen (Alexa647-labelled). In words: fibrinogen binders on compound microarrays, profiling panel, artefact control for SMM control-protein annotation, biochemical, small-molecule microarray, 635/667 nm fluorescence (AID 1131).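 Also: z-score merges 667 nm fluorescence with per-spot signal-to-noise over triplicate slides.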 The settings on record: fibrinogen-A647 binding fluorescence, higher = more signal.
For assay [5], the target named is Follistatin (Homo sapiens) (UniProt P19883). In words: follistatin binders on small-molecule microarrays, primary screen, biochemical, small-molecule microarray, 635/667 nm fluorescence (AID 1132). The settings on record: FST binding, 635 nm fluorescence, higher = more signal.
Follistatin (Homo sapiens), sequence (P19883 whole entry, looked up): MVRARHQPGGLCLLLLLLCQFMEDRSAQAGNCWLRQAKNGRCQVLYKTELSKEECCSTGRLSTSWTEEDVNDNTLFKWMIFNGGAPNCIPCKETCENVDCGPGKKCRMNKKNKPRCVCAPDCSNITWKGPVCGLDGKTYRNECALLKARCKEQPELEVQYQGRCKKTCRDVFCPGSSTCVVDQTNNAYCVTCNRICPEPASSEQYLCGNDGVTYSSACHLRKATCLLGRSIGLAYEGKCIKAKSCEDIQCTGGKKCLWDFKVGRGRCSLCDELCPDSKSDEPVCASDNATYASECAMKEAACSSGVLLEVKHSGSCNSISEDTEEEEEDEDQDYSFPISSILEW
The target of assay [6] is Fibroblast growth factor 2 (Homo sapiens) (UniProt P09038). As to the kind of experiment: FGF2 binders on small-molecule microarrays, primary screen, biochemical, small-molecule microarray, 635/667 nm fluorescence (AID 1133). The note with it: small-molecule microarray binding, FGF2, fluorescence 635/667; higher = more signal.
Fibroblast growth factor 2 (Homo sapiens), sequence (P09038 whole entry, looked up): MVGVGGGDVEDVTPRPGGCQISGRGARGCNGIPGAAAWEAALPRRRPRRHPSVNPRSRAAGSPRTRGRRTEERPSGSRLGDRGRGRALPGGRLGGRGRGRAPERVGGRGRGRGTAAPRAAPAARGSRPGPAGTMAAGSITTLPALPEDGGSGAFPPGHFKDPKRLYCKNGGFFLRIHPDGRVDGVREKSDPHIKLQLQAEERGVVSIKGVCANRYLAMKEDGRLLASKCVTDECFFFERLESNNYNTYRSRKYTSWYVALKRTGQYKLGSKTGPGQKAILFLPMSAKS
A short description of assay [7]: mitochondrial membrane potential change in A549 cells, profiling panel, cell-based, JC-1 fluorescence, basal, 24 h, 100 nL (AID 1138).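 Also: A549 lung adenocarcinoma cells under basal conditions with no added stimulus; test concentration not given here.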 The settings on record: higher = more signal.
The test system of another assay is Lefty1. As to the kind of experiment: Lefty1 binders on small-molecule microarrays, primary screen, biochemical, small-molecule microarray, 635/667 nm fluorescence (AID 1139). The settings on record: small-molecule microarray binding, fluorescence 635/667; higher = more signal.
For assay [8], the system named is wheat germ agglutinin (Triticum aestivum), Alexa647-labelled. In words: wheat germ agglutinin binders on compound microarrays, profiling panel, artefact control for SMM control-protein annotation, biochemical, small-molecule microarray, 635/667 nm fluorescence (AID 1140).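 Also: score merges 667 nm feature emission with signal to noise over triplicate slides.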 The note with it: WGA-A647 binding, 635 nm fluorescence, higher = more signal.
Assay [9] deals with Luciferin 4-monooxygenase (Photinus pyralis) (UniProt P08659). As to the kind of experiment: firefly luciferase enzyme inhibitors, primary screen, biochemical, luminescence, purified enzyme, 2006 set (AID 1141).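 Also: cell-free assay with purified firefly luciferase at 100 ng per well in PBS; test concentration not given here.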 The settings on record: SteadyGlo luminescence, 30 min, higher = more signal, called active from +8 up or from −8 down.
Luciferin 4-monooxygenase (Photinus pyralis), sequence (P08659 whole entry, looked up): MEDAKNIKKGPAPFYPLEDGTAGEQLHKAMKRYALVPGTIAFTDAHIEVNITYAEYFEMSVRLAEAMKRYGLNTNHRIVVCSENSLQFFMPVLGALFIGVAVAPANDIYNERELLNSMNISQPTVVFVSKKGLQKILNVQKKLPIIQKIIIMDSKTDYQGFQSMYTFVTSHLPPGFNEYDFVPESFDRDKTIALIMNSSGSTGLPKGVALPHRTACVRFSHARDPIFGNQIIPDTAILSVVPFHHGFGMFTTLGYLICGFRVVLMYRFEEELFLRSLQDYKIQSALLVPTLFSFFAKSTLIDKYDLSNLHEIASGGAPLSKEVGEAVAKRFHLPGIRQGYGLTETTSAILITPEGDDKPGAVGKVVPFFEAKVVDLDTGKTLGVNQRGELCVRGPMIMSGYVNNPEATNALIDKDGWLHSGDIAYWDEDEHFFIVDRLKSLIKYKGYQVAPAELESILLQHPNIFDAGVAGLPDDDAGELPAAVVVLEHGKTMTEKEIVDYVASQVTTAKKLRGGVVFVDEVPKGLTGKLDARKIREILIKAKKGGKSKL
For assay [10], the system named is Wnt5a (protein binding on small-molecule microarray). As to the kind of experiment: Wnt5a binders on small-molecule microarray, primary screen, biophysical, 635/667 nm fluorescence (AID 1142).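 Also: fluorescence read at 667 nm with signal to noise per printed feature.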 The note with it: 635 nm fluorescence, higher = more signal.
Assay [11] can be described thus: cell viability in Huh7 cells, primary screen, cytotoxicity control for HCV replication inhibitor project, CellTiter-Glo luminescence, basal, 48 h (AID 1143).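 Also: Huh7 hepatoma cells carrying a hepatitis C replication reporter with no stimulus; test concentration not given here.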 The note with it: Huh7 HCV replicon, higher = more signal, called active from +8 up or from −8 down. A general note: ATP-based viability assays read luminescence as a measure of living cells.
Assay [12] in a line: P. aeruginosa biofilm formation inhibitors, primary screen, PAO1 strain, BacTiter-Glo luminescence, LB-PBS (AID 1144). The settings on record: 12 h, higher = more signal.
A short description of assay [13]: CREB reporter modulators without forskolin, primary screen, cell-based, PC12, CRE-LacZ reporter, unstimulated (AID 1145). The settings on record: no forskolin, luminescence, 4.5 h, higher = more signal, called active from +8 up or from −8 down.
The nature of assay [14]: CREB reporter modulators under forskolin, primary screen, cell-based, PC12, CRE-LacZ reporter, forskolin-stimulated (AID 1146).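 Also: PC12 cells with 6xCRE LacZ reporter stimulated by forskolin 10 µM; beta-galactosidase reporter signal reflecting CREB driven transcription.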 The note with it: luminescence, 4.5 h, higher = more signal, called active from +8 up or from −8 down.
Assay [15] concerns the target Streptavidin (Streptomyces avidinii) (UniProt P22629). In words: streptavidin binders on small-molecule microarray, primary screen, artefact control for SMM compound annotation, biophysical, 635/667 nm fluorescence (AID 1147).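 Also: signal reflects streptavidin binding to arrayed compounds as a control protein.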 The note with it: streptavidin binding, higher = more signal.
A short description of assay [16]: small-molecule binders of probe aInhba, primary screen, biochemical, small-molecule microarray, 635/667 nm fluorescence (AID 1148).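 Also: score merges 667nm spot fluorescence with signal-to-noise for antibody binding to printed compounds.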 The note with it: higher = more signal.
In assay [17] the target is Torsin-1A (Homo sapiens) (UniProt O14656). As to the kind of experiment: torsin A binders from cell lysate, primary screen, small-molecule microarray, wild-type, 635/667 nm (AID 1149). The note with it: COS7 hTOR1A-WT lysate, 635 nm fluorescence, higher = more signal.
Torsin-1A (Homo sapiens), sequence (O14656 whole entry, looked up): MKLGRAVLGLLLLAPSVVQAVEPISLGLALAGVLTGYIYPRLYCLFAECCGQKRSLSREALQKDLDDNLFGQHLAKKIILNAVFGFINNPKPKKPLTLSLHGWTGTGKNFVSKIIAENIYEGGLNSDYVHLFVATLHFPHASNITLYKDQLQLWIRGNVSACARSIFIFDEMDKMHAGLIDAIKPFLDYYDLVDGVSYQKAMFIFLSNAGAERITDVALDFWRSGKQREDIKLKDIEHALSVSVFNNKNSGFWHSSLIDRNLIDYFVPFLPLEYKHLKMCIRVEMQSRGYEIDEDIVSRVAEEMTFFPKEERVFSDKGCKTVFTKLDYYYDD
The target is the same in assay [18]. In words: small-molecule binders of mutant TOR1A in lysate, primary screen, cell lysate, small-molecule microarray, COS7 lysate, 635/667 nm fluorescence (AID 1150).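 Also: score pools 667 nm emission and signal to noise measuring lysate protein binding.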 The note with it: COS7 hTOR1A mutant lysate, 635 nm fluorescence, higher = more signal.
For assay [19], the system named is Sonic hedgehog protein (Shh). In words: small-molecule binders of Shh protein, primary screen, biochemical, small-molecule microarray, 635/667 nm fluorescence (AID 1151).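 Also: Shh protein binding to compounds spotted on small-molecule microarray slides; score combines spot fluorescence intensity with signal-to-noise across triplicate slides.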 The note with it: small-molecule microarray binding, 635 nm fluorescence; higher = more signal.

The results in this text go back to PubChem BioAssay.

Values joined by “and” are separate entries in the source; they are usually repeats but may differ in a detail not shown here. Identical values can stand only once. Active and inactive are the calls of the source. Unless noted, no rule for the calls is given here.

Streptavidin (Streptomyces avidinii), sequence (P22629 whole entry, looked up): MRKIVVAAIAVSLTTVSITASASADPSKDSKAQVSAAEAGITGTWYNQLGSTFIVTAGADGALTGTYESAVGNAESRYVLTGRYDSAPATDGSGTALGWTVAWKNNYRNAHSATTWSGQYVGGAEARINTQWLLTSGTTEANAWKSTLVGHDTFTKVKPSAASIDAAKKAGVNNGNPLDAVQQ

On to `C=CC[C@@H](O)c1ccc(OCCO)cc1`, for which the composite z-score was 0.7 and -0.687 in assay [1]; 0.301 and -0.59 in assay [2]; -0.595 and -0.79 in assay [3]; -1.34 and -0.494 in assay [4]; 0.716 and -0.517 in [5]; -0.418 and -1.58 in assay [6]. Besides, the composite z-score was -0.146 and -0.805 in the assay with Lefty1; -0.455 and 0.763 in assay [8]; -0.0578 and -0.579 in assay [10]; -1.47 and -0.878 in assay [15]; -0.259 and -0.153 in assay [16]; 0.588 and -3.38 in the assay with Torsin-1A (Homo sapiens) [17]. Moreover, the composite z-score was 0.479 and -2.42 with Torsin-1A (Homo sapiens) [18]; 0.0925 and -0.262 in assay [19]. Further, the z-score in assay [7] was 0.856 and 0.491; in assay [9], -6.43 (inactive) and -6.38 (inactive); in [11], -0.924 (inactive) and -0.105 (inactive); in [12] it was 0.517 (inactive) and -0.242 (inactive); in assay [13], -0.431 (inactive) and 0.772 (inactive); in assay [14], -0.613 (inactive) and -0.949 (inactive).

Turning to `CC(C)CCN1CCc2nc(-c3ccccc3)c3c(c2C1)CO[C@@H](C)C3`, the composite z-score in assay [1] is 0.554; in assay [2], 0.669; in [3], 0.304; in [4], 0.436; in assay [5], 0.785; in assay [6] it was 0.528. In addition, the composite z-score was determined as 0.631 in the assay on Lefty1; 0.931 in assay [8]; 0.0842 in assay [10]; 0.375 in assay [15]; 0.0173 in assay [16]; 0.509 in the assay with Torsin-1A (Homo sapiens) [17]. Further, the composite z-score with Torsin-1A (Homo sapiens) [18] is 0.471; in assay [19] it was 0.827. Also, the z-score in assay [7] was 1.19; in assay [9], -1.17 (inactive); in assay [11], 0.267 (inactive); in assay [12] it was 0.268 (inactive); in assay [13] it was 4.64 (inactive); in [14], -0.44 (inactive).

As for `CC(CO)N1C(=O)[C@@H]2C3C(=O)OCCC=C[C@H]3OC23C=CCN(c2ccc(Cl)cc2)C(=O)[C@@H]13` (stereo not given in full), the composite z-score in assay [1] was -1.31 and 1.36; in [2], -1.31 and -0.0543; in [3] it was 1.69 and 0.156; in assay [4], -0.697 and 0.363; in [5], -1.49 and 0.33; in assay [6] it was -1.73 and -0.68. Besides, the composite z-score in the assay on Lefty1 is -1.49 and 0.213; in [8], -0.0757 and 0.684; in assay [10], -0.396 and -0.34; in assay [15], -0.9 and 0.152; in assay [16] it was -0.111 and 0.0541; with Torsin-1A (Homo sapiens) [17], -1.09 and -1.53. Also, the composite z-score with Torsin-1A (Homo sapiens) [18] was -2.42 and -1.49; in assay [19], -0.359 and 0.829. In addition, the z-score was 0.931 and 0.848 in assay [7]; -0.593 (inactive) and -0.731 (inactive) in assay [9]; -0.666 (inactive) and -0.787 (inactive) in assay [11]; 1.06 (inactive) and 0.664 (inactive) in assay [12]; 0.187 (inactive) and 0.325 (inactive) in assay [13]; -0.613 (inactive) and 0.478 (inactive) in assay [14].

Turning to `C=C[C@@H](C)[C@@H](O)c1ccc(OCCO)cc1`, the composite z-score in assay [1] is -0.641 and -0.244; in assay [2] it was -0.66 and -0.875; in assay [3] it was -0.467 and -1.08; in assay [4] it was -1.87 and -1.43; in assay [5], -1.14 and -0.506; in [6], -2.62 and -0.83. For the same compound, the composite z-score was -1.33 and -1.19 in the assay with Lefty1; -0.616 and -0.2 in assay [8]; -1.29 and -1.06 in assay [10]; -1.1 and -0.908 in assay [15]; -0.312 and -0.213 in assay [16]; -3.3 and -3.39 with Torsin-1A (Homo sapiens) [17]. Besides, the composite z-score with Torsin-1A (Homo sapiens) [18] was -2.66 and -2.95; in [19], -1.39 and 0.319. Also, the z-score in [7] was -0.0607 and 0.803; in assay [9] it was -5.97 (inactive) and -7.19 (inactive); in [11], -0.295 (inactive) and -0.245 (inactive); in [12], -0.828 (inactive) and -0.12 (inactive); in assay [13], 0.105 (inactive) and 1.46 (inactive); in assay [14], -0.466 (inactive) and -0.637 (inactive).

With `COC(=O)C1=C2N(Cc3ccccc3)C(C)=C(C(=O)OC)[C@@H](c3ccccc3)N2C(=O)[C@](O)(C(=O)OC)C1`, the composite z-score in assay [1] is 0.0444 and -0.657; in assay [2] it was 0.644 and 0.0112; in assay [3] it was 0.268 and -0.172; in assay [4], 0.985 and 0.0539; in assay [5], 0.419 and 0.587; in [6], 1.71 and 0.858. In addition, the composite z-score is 0.911 and 0.508 in the assay with Lefty1; 0.526 and -0.342 in assay [8]; -0.0382 and -0.0845 in assay [10]; -0.302 and -0.327 in assay [15]; -0.0736 and -0.0895 in assay [16]; 1.04 and 2.21 with Torsin-1A (Homo sapiens) [17]. Besides, the composite z-score with Torsin-1A (Homo sapiens) [18] is 0.42 and 3.89; in [19], 0.71 and 0.673. The z-score in [7] was 0.218 and 0.136; in [9] it was -0.0132 (inactive) and 0.18 (inactive); in assay [11], -0.124 (inactive) and 0.0688 (inactive); in [12] it was 0.917 (inactive) and -0.22 (inactive); in assay [13] it was 2.08 (inactive) and 1.8 (inactive); in assay [14], -1.03 (inactive) and -0.435 (inactive).

On to `CC(C)=NOC[C@@H](O)COCc1ccco1`, for which the composite z-score in assay [1] is 1.27; in assay [2], -1.73; in assay [3], -0.395; in assay [4], -1.83; in assay [5] it was 0.112; in assay [6] it was 0.782. The composite z-score was -0.181 in the assay with Lefty1; -0.988 in assay [8]; -0.0761 in assay [10]; -0.499 in assay [15]; -0.003 in assay [16]; -0.469 with Torsin-1A (Homo sapiens) [17]. Also, the composite z-score came to 2.08 with Torsin-1A (Homo sapiens) [18] and 0.712 in assay [19]. Further, the z-score was 0.354 in assay [7]; -1.28 (inactive) in [9]; 0.326 (inactive) in [11]; -0.209 (inactive) in [12]; -1.71 (inactive) in [13]; -0.619 (inactive) in assay [14].

For `CCOC(=O)CCN1C(=O)[C@H]2[C@H]3[C@H](O)[C@H](O)CC(=NNC(=O)OCC)[C@@H]3CC[C@H]2C1=O`, the composite z-score in [1] was -0.23; in assay [2], 0.364; in assay [3], 0.366; in assay [4], 0.384; in assay [5], -0.124; in assay [6] it was 0.447. Further, the composite z-score in the assay with Lefty1 is -0.0407; in [8] it was -0.368; in assay [10], 0.201; in assay [15], -0.283; in assay [16], -0.0791; with Torsin-1A (Homo sapiens) [17], 0.274. Besides, the composite z-score was found to be 0.608 with Torsin-1A (Homo sapiens) [18] and 0.188 in [19]. The z-score in [7] was 0.167; in assay [9], 0.406 (inactive); in [11], 0.0243 (inactive); in assay [12] it was -0.129 (inactive); in assay [13], 0.796 (inactive); in assay [14], 0.261 (inactive).
